# Screening data from PubChem.
# This is a sample that favours compounds with a hit; in the whole collection about 7.1% have one here.
# LASV entry inh: blocks Lassa virus binding or cell entry; Lassa virus pseudotyped entry inhibition, cell-based qHTS; Potency, µM (doses to about 49.2 µM), without a hit: at the top dose activity change, negative = inhibition, most hits filed as inhibitors; 4.1% of 18,000 active
# MARV entry inh: inhibitors of Marburg virus binding or entry into cells | Marburg virus pseudotype entry/binding inhibition, cell-based | Potency, µM (doses to about 49.2 µM), inactives show at the top dose activity change, negative = inhibition, hits mostly inhibitors | 6.5% of 18,000 active | AID 720532
# * = called active by the depositor; ? = inconclusive; . = not tested or not shown; ! = repeats disagree; [ ] = dose if it differs, or a comment. Calls follow the shape of the full dose curve; tested in HEK293 cells. % is scaled to controls: 0 for no effect and ±100 for the full control effect; potency is read from the fitted curve at half-maximal effect.
SMILES,LASV entry inh,MARV entry inh
C=C1C(=O)[C@]23[C@H](O)[C@H]1CC[C@H]2[C@@]12COC3(O)[C@H](O)[C@@H]1C(C)(C)CC[C@@H]2O,?,17.8µM*
COc1cc(CC(C)N)c(OC)cc1Br (stereo not given),?,17.8µM*
O=c1[nH]c2ccccc2n1C1CCN(Cc2ccc(-c3[nH]c4cc5ncnc5cc4nc3-c3ccccc3)cc2)CC1,17.8µM*,7.08µM*
CC(=O)C1=CN(CCC=Cc2ccccc2)C(=O)NC1c1ccccc1 (stereo not given),-19.8%[8.59 µM],?
COc1c(C(N)=O)cc(-c2ccc(Cl)cc2)cc1-c1ccc(S(N)(=O)=O)cc1,?,-50.0%
COC(=O)C(C(=O)OC)[C@@H]1O[C@@]23COC=C[C@]2(C)[C@@H]3c2ccccc21,3.1%[8.59 µM],?
CN(CCOc1ccc(NS(C)(=O)=O)cc1)CCc1ccc(NS(C)(=O)=O)cc1,-2.7%,5.5%
COc1ccc(CN2CCOc3ccc(CN4CCC(O)(c5cccnc5)CC4)cc3C2)cc1OC,-4.4%,?
CSCC[C@@H]1NC(=O)[C@@H]2CSCCS(=O)(=O)N2C1=O,19.3%,28.2%
O=C(C1CCCCC1)N1C[C@H](O)[C@H](n2cc(C3CC3)nn2)C[C@@H]1c1ccc(Cl)cc1,-18.9%,-36.0%
Cc1cc2c(c(=O)n1Cc1ccccc1)[C@H]1O[C@](CCCCN3C(=O)c4ccccc4C3=O)(Cc3c1ccc1ccccc31)O2,18.8%[8.59 µM],-10.9%[8.59 µM]
CC#CCN1c2ccccc2[C@]23CCC(=O)N(Cc4cccc(C(F)(F)F)c4)C2=NC(C(=O)OC)=C(C(=O)OC)[C@H]13,-6.8%[8.59 µM],18.5%[8.59 µM]
COc1ccc(CC2NCCc3cc(OC)c(OC)cc32)cc1OC (stereo not given),2.3%,-18.5%
c1csc(C2(N3CCCCC3)CCCCC2)c1,-2.2%,-9.6%
CCCCCC(=O)N1C[C@@H](n2cc(-c3ccc(F)cc3)nn2)[C@H](O)C[C@H]1c1ccc(C)cc1,-9.6%,?
O[C@H]1C[C@H](c2ccccc2)N(Cc2cccs2)C[C@H]1n1cc(C2CC2)nn1,2.0%,?
CC(N)C(O)c1ccc(O)c(O)c1 (stereo not given),-7.6%,11.2µM*!
CC=COC(=O)N[C@@H](c1cccc(C)c1)[C@]1(C(=O)OCC)CCCC1=O,-16.8%[8.59 µM],13.1%[8.59 µM]
CCCCCCCC[N+](C)(C)CCCCCCCC,?,15.8µM*
CCCCC/C=C\C/C=C\C/C=C\C/C=C\CCCC(=O)Nc1ccc(O)cc1,31.6µM*,?
COc1cc([C@@H](NC(=O)C(F)(F)F)C2CCCCC=C2c2ccccc2)cc(OC)c1OC (stereo not given in full),?,9.8%[8.59 µM]
O=C(c1cccs1)N1C[C@@H](n2cc(C3CC3)nn2)[C@@H](O)C[C@@H]1c1ccc(Cl)cc1,-19.4%,-11.1%
C[C@@H]1CCCN1[C@H]1C[S+](=O)([O-])N[C@H]1COCc1ccccc1,.,15.7%
CCCCCCCCCC[N+](C)(C)CCCCCCCCCC,25.1µM*,?
CCN1C(=NCCc2cccnc2)NC(c2ccccc2)C(C(=O)OC)=C1C (stereo not given),-7.9%[8.59 µM],?
SMILES,LASV entry inh,MARV entry inh
COc1ccc(C2Sc3ccccc3N(CCN(C)C)C(=O)[C@@H]2OC(C)=O)cc1 (stereo not given in full),-27.7%,?
O=C(N/N=C/c1ccccc1O)c1ccncc1,10µM*,-24.0%
CN1CCC(=C2c3ccccc3CCc3sccc32)CC1,22.4µM*!,11.2µM*
CCN1C(N(C)CCc2c[nH]c3ccccc23)=NC(c2cccc(C(F)(F)F)c2)C(C(=O)OC)=C1C (stereo not given),-23.1%[8.59 µM],?
CN1CCCC(n2nc(Cc3ccc(Cl)cc3)c3ccccc3c2=O)CC1 (stereo not given),?,7.94µM*
COc1ccc2ncn(-c3cc(OC(C)c4ccccc4Cl)c(C(N)=O)s3)c2c1 (stereo not given),?,0.315µM*
C=C(C)CCN1C(=O)NC(c2ccccc2)C(C(C)=O)=C1C (stereo not given),25.7%[8.59 µM],7.2%[8.59 µM]
CCC[C@H]1CN(Cc2cccnc2)C(=O)[C@H]1CC(=O)Nc1ccc(Br)cc1,11.5%,27.8%
CCC1OC(=O)C(C)[C@@H](O[C@H]2C[C@@](C)(OC)C(O)C(C)O2)C(C)[C@@H](O[C@@H]2OC(C)CC(N(C)C)C2O)[C@@](C)(O)CC(C)CN(C)C(C)C(O)[C@]1(C)O (stereo not given in full),?,0.631µM*
O=c1c(O)c(-c2cc(O)c(O)c(O)c2)oc2cc(O)cc(O)c12,7.4%,11.2µM*
CCN1C(=NCCc2ccccn2)NC(c2cccs2)C(C(=O)OC)=C1C (stereo not given),0.2%[8.59 µM],?
COC(=O)C1=C(C(=O)OC)[C@@H]2N(Cc3ccccc3)c3ccccc3[C@@]23C[C@@H](CO)N=C3N1,-9.6%[8.59 µM],-1.2%[8.59 µM]
COc1cc(COc2cc(N)c(Cl)cc2C(=O)CCC2CCN(CCNS(C)(=O)=O)CC2)cc(OC)c1,?,7.94µM*
COC[C@H]1CCCN1[C@H]1C[S+](=O)([O-])N[C@H]1COCc1ccccc1,16.3%,36.2%
O=C(Nc1ccc(Br)cc1)c1cc(Br)c(Br)s1,?,-21.2%
COC1=C[C@H](C(=O)NCCNC(C)=O)[C@@]2(C)Cc3ccccc3[C@@H]2CC1=O,.,-20.2%[8.59 µM]
CN(C)C(=O)c1ccc(-c2nc(Nc3ccc(F)cc3)c3ccccc3n2)cc1,-23.2%,-25.9%
COc1ccc(/C=C/c2cc(OC)cc(=O)o2)cc1,8.91µM*,1.78µM*
CCOC(=O)C1=C(C)NC(C)=C(C(=O)OC)C1c1cccc(Cl)c1Cl (stereo not given),-6.5%,-2.9%
COC(=O)[C@H](NC(=O)c1cc(-c2ccccc2)nc2ccccc12)c1ccccc1,?,11.9%
Nc1ccccc1,-10.0%,-3.4%
CCC(=O)O[C@H]1[C@H](O[C@@H]2[C@@H](C)[C@H](O[C@H]3C[C@@](C)(OC)[C@@H](O)[C@H](C)O3)[C@@H](C)C(=O)O[C@H](CC)[C@@](C)(O)[C@H](O)[C@@H](C)C(=O)[C@H](C)C[C@@]2(C)O)O[C@H](C)C[C@@H]1N(C)C,25.1µM*,10µM*
COc1cccc([C@H]2NC(=O)C[C@@H]3C[C@@H](C)[C@@H](c4cccc(OC)c4)N3C(=O)C=CC[C@@H]2C)c1,43.5%[8.59 µM],7.9%[8.59 µM]
C=CCc1ccccc1OCC(O)CNC(C)C (stereo not given),1.1%,11.2µM*
CCN1C(=NCc2ccc(OC)cc2)NC(c2cccc(C(F)(F)F)c2)C(C(=O)OC)=C1C (stereo not given),3.5%[8.59 µM],13.4%[8.59 µM]
COC(=O)C1(C(=O)OC)C/C=C\Cc2ccccc2[C@@H]1C[N+](=O)[O-],0.251µM*!,-3.6%
CCCC[C@]12Cc3c(ccc4ccccc34)[C@H](O1)c1c(cc(C)oc1=O)O2,4.8%[8.59 µM],34.3%[8.59 µM]
COC(=O)c1ccc(O)cc1,-6.5%,3.0%
